ClpP mod = qHTS Assay for Activators of ClpP; ATP-dependent Clp protease proteolytic subunit (Bacillus subtilis (strain 168)), P80244; 340,000 tested, 1.9% active; purified B. subtilis ClpP, FRET peptide cleavage, 20 min; Potency, µM (highest dose often 57.5 µM), for the others: top-dose activity change, negative = active; active means well fitted falling curve with a large enough effect; inconclusive means small, poorly fitted or top-dose-only effect; inactive means no such curve, though single readings can be large or run the other way; further: the source files actives as falling curves though it sought activators and does not explain the sign; nearly all actives have a fitted effect of over 65% in size
Target sequence (P80244 whole entry, looked up): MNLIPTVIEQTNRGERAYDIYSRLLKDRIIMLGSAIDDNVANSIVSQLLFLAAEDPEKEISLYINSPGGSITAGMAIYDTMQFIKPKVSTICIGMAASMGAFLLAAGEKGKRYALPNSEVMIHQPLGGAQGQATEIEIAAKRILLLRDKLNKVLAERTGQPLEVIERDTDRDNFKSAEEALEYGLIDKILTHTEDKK
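ClpP 10 microg/mL final, pH 8 Tris/KCl buffer with BSA, glycerol, Tween-20; compound pinned in; FRET-FV substrate; RT 20 min; Ex320/Em430; ΔFRET vs ADEP 5.8 microM, DMSO, no enzyme.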
TDP1 block = inhibitors of human tyrosyl-DNA phosphodiesterase TDP1; AID 485290; Potency, µM (titrated, usually from 130 µM), inactives show at the top dose activity change, negative = inhibition, usual class: inhibitors; 350,000 tested, 0.28% active; recombinant TDP1, AlphaScreen DNA substrate cleavage; further: on the % scale 0 is the no-effect control and ±100 the full control effect; nearly all actives have a fitted effect of over 40% in size
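E. coli-derived human Tdp1, 1 nM final. Cpd preinc 15 min RT; substrate 15 nM final, 5 min RT; AS bead mix 10 ug/ml final, 10 min RT. Signal loss = tyrosine-FITC cleavage. No-enzyme wells = max signal.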
TDP1 cell noCPT = qHTS for Inhibitors of human tyrosyl-DNA phosphodiesterase 1 (TDP1): qHTS in cells in absence of CPT | DT40 Tdp1-/- hTDP1 cells, no CPT, ATP luminescence, 48 h | Potency, µM (top dose mostly 46.2 µM), without a hit: at the top dose activity change, negative = growth inhibition, actives largely listed as inhibitors | 420,000 tested, 15% active; further: on the % scale 0 is the no-effect control and ±100 the full control effect; nearly all actives have a fitted effect of over 55% in size
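No-CPT arm: Tdp1-/-;hTDP1 DT40 cells (400/well) plus compounds, incubated ≥48 hr at 37 °C. Readout CellTiter-Glo luminescence.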
TDP1 cell CPT = growth inhibition of DT40 Tdp1-/-;hTDP1 cells with camptothecin (screen for TDP1 inhibitors); chicken DT40 Tdp1-/-;hTDP1 cells + 20 nM CPT, ATP luminescence, 48 h; Potency, µM (titrated, usually from 46.2 µM), for inactives: at the highest dose activity change, negative = growth inhibition, most hits filed as inhibitors; 420,000 tested, 12% active; AID 686979; further: on the % scale 0 is the no-effect control and ±100 the full control effect; nearly all actives have a fitted effect of over 55% in size
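Cell growth measured by CellTiter-Glo luminescence after a minimum 48 h, 37 C compound exposure with 20 nM CPT in Tdp1-knockout DT40 cells stably expressing hTDP1, seeded 400/well; qHTS titration format.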
* hit, by the source's call; ? = inconclusive; · = no result shown; [ ] = remark or other dose. Rows were chosen to be rich in hits. Some 17% of all compounds tested hit in one or more screens of this group. Unless noted, the call rests on the fitted dose curve; in most records, active means well fitted curve in the direction sought with a large enough effect; inconclusive means small, poorly fitted or top-dose-only effect, or another doubt; inactive means no such curve, though single readings can be large; an effect the other way counts as inactive or inconclusive. Potency means the concentration at half of the fitted maximal effect.

SMILES	ClpP mod	TDP1 block	TDP1 cell noCPT	TDP1 cell CPT
COc1ccc(N2CCN(C(=O)c3cc4c(=O)n(Cc5cccnc5)ccc4nc3C)CC2)cc1	-26.6%	8.4%	-27.6%	-24.8%
CCN(CC)C(=O)c1ccc(Nc2nnc(-c3ccc(O)cc3)c3ccccc23)cc1	-2.7%	·	?	?
O=C(Cc1cccc(NC(=O)C2CCCN(C(=O)CCc3ccccc3)C2)c1)Nc1cccc(C(=O)N2CCCC2)c1 (configuration not stated)	-0.6%	2.2%	23.1µM*	18.4µM*
C[C@H](CO)N1C[C@H](C)[C@H](CN(C)Cc2ccc(-c3ccccc3)cc2)Oc2ccc(NS(=O)(=O)c3ccccc3)cc2CC1=O	-2.3%	3.6%	18.4µM*	16.4µM*
CCc1ccc(C2=CSC3=NCCN23)cc1	-2.7%	·	?	-3.5%
COc1ccc(Nc2cc(C(=O)NCCCN3CCN(C)CC3)c3ccccc3n2)cc1OC	0.1%	5.8%	-18.2%	-14.6%
CCSc1nc2c(c(=O)[nH]1)C(c1cccs1)C(C(=O)OC)=C(C)N2 (configuration not stated)	90.2%	-5.3%	-0.5%	-2.7%
CC(C)(C)c1ccc(C(=O)NCC(c2cccs2)S(=O)(=O)c2ccccc2)cc1 (configuration not stated)	-12.8%	0.0%	14.6µM*	16.4µM*
CC1CC(C)CN(CCCNC(=O)C2CCCN(c3ncnc4c3nc3n4CCCCC3)C2)C1 (configuration not stated)	·	-5.6%	-13.2%	-2.1%
Cc1ccc(S(=O)(=O)Nc2cc(Cl)c3oc4c(c3c2)CCCC4)cc1	-1.2%	0.4%[12.3 µM]	13µM*	?
O=C(Cc1cccc(NC(=O)C2CCCN(C(=O)C3CCCCC3)C2)c1)Nc1cccc(C(=O)N2CCCCC2)c1 (configuration not stated)	1.9%	·	-15.6%	-5.3%
COc1ccc(CN2CCN(C(=O)c3ccc(S(=O)(=O)N4CCCCCC4)cc3)CC2)cc1	-0.7%	4.1%	14.6µM*	?
Cc1ccc(S(=O)(=O)NC(=O)C2(C)CCN2C(=O)Cc2ccc(Cl)cc2Cl)nc1 (configuration not stated)	0.8%	·	3.8%	-25.3%
N#C/C(=C\c1ccc(N2CCOCC2)o1)c1nc2ccccc2[nH]1	2.6%	12.1%	23.1µM*	?
Cc1ccccc1NS(=O)(=O)c1cc(C(=O)NCCSC2CCCCC2)ccc1C	1.0%	0.0%	?	?
COc1cccc(-c2cc3nc(NCCCN(C)C)n(C)c(=O)c3s2)c1	3.8%	·	?	?
CN(C)c1ccc(C=C(C#N)C(=O)c2ccccc2)cc1Br	1.0%	·	-1.8%	-0.6%
Cc1ccc(CN2CCSc3ccc(C(=O)NCc4cccnc4)cc32)cc1	4.5%	7.5%	?	23.1µM*
O=C(Nc1ccc(N2CCOCC2)cc1)c1cccc(S(=O)(=O)N2CCCCC2)c1	-3.9%	-7.0%	14.6µM*	14.6µM*
CCN1CCCC1CNC(=O)c1cnn(-c2nccc(-c3cc4ccccc4o3)n2)c1C (configuration not stated)	·	·	?	-7.7%[9.04 µM]
Cc1cccc(C)c1NC(=O)c1nc(S(=O)(=O)Cc2ccccc2)ncc1Cl	·	3.7%	2.91µM*	2.59µM*
N#Cc1ccccc1NC(=O)COC(=O)/C=C/c1ccc(S(=O)(=O)N2CCOCC2)cc1	-2.2%	-2.8%	-8.5%	6.3%
NC(Cc1ccc(C(F)(F)F)cc1)c1csc(Nc2ccc(C(=O)NCCCO)cn2)n1 (configuration not stated)	?	·	16.4µM*	?
CS(=O)(=O)N1CCN(c2ccccc2NC(=O)c2cc3ccccc3o2)CC1	-2.9%	·	14.6µM*	-29.1%
N#CC1=C(N)C(C#N)(C#N)[C@H](c2cccnc2)[C@H]2CN(C(=O)OCc3ccccc3)CC=C12	-1.1%	5.3%	14.6µM*	?
Cc1cn([C@H]2C[C@H](O)[C@@H](CCC(=O)NCC(c3ccccc3)c3ccccc3)O2)c(=O)[nH]c1=O	3.6%	·	16.4%	-2.4%
O=C(N[C@@H](Cc1ccc(O)cc1)C(=O)O)c1ccncc1	-0.6%	·	1.7%	-1.2%
Cc1cccc(NC(=O)c2cc(-c3cccnc3)nc3c(C)cccc23)n1	32.7%	2.5%	14.6µM*	?
COc1ccc(N=Cc2ccc(N(CCC#N)CCC#N)cc2)cc1	-0.3%	·	-18.7%	5.4%
FC(F)(F)c1cccc(Nc2nc(N3CCOCC3)nc(N3CCOCC3)n2)c1	1.0%	4.0%	?	13µM*
